Measured values published in PubChem BioAssay (Tox21).
Results filed as inconclusive are left out. A call without a number means that no potency is given here. A structure can be active in one record and inactive in another. Activity calls are given as the source filed them. The call rests on the fitted dose curve; in most records, active means well fitted cell-killing curve with a large enough effect in the repeat runs; inconclusive means weak or mixed curves, or effect the other way; inactive means flat fitted curve, though single readings scatter.
Potency means the concentration at half of the fitted maximal effect.

Assay: Human pregnane X receptor (PXR) small molecule agonists, qHTS cell viability counter screen (AID 1346977); further: nearly all actives have a fitted effect of over 50% in size
Details: PXR-Luc HepG2 viability, CellTiter-Fluor, 24 h; series mostly up to 92.4 µM
From the text: U.S. Tox21 Program National Center for Advancing Translational Sciences [NCATS] NIH Chemical Genomics Center [NCGC] U.S. Environmental Protection Agency [EPA] National Institutes of Environmental Health Sciences [NIEHS] National Toxicology Program [NTP] U.S. Food and Drug Administration [FDA] Tox21 Assay Overview: The human pregnane X receptor (hPXR) regulates the expression of several drug metabolizing enzymes and induction of these proteins is a major mechanism for developing drug resistance in cancer. One such key enzyme catalyzing the drug metabolism is cytochrome P450 3A4 (CYP3A4). Changes in CYP3A4 expression affect drug metabolism, thereby reducing the therapeutic efficacy and altering toxicological response to a drug and which finally causes adverse drug interaction. To screen Tox21 libraries for compounds that activate hPXR-mediated CYP3A4 gene expression, PXR-Luc HepG2 cells were used. Also cytotoxicity of the compounds was tested in parallel by measuring the cell viability using CellTiter-Fluor assay system in the same wells.
Tox21 Assay Protocol Summary: PXR-Luc HepG2 cells were dispensed at 2,000 per well in 5uL of assay medium containing 5% charcoal-stripped FBS into white solid bottom 1536-well plates (Corning Life Sciences, Corning, NY) using a Multidrop Combi (Thermo Scientific, Waltham, MA) dispenser. The assay plates were incubated at 37 C and 5% CO2 for 5hr, and then 23nL of compounds dissolved in DMSO and positive control were transferred using a Pintool station (Wako, San Diego, CA). The assay plates were incubated at 37C and 5% CO2 for 24hr. For cytotoxicity read, after 23hr incubation at 37C, 1uL CellTiter-Fluor reagent (Promega Corporation, Madison, WI) was added to each well of the assay plates using Flying Reagent Dispenser (FRD, Aurora Discovery, San Diego, CA). After 1hr incubation at 37C and 5% CO2, the fluorescence signal was quantified using a ViewLux plate reader (PerkinElmer, Shelton, CT).
With `CNN` the Potency was “inactive”. For `CCC[CH2][Sn]([CH2]CCC)([CH2]CCC)[CH2]CCC`, the Potency was 15.4 µM (active). In the case of `O.O.O.O=C([O-])[C@H]([O-])[C@@H]([O-])C(=O)[O-].O=C([O-])[C@H]([O-])[C@@H]([O-])C(=O)[O-].[K+].[K+].[Sb+3].[Sb+3]`, the Potency is reported as “inactive”. In the case of `Clc1ccc(C(Cl)(Cl)Cl)cc1Cl`, the Potency is reported as “inactive”. With `CC(C)c1c(CN(C)C(C)Cc2ccccc2)n(C)n(-c2ccccc2)c1=O` (stereo not given) the Potency was “inactive”. In the case of `CCC(OC(C)=O)C(CC(C)NC)(c1ccccc1)c1ccccc1` (stereo not given), the Potency is reported as 27.5 µM (active). For `CCN(CC)C(=S)S`, the Potency was 28.2 µM (active) and inactive. In the case of `O=c1c2ccccc2c(=O)c2c1cc(Cl)c1[nH]c3c([nH]c12)c(Cl)cc1c(=O)c2ccccc2c(=O)c13`, the Potency is reported as “inactive”. For `Nc1ccc(Cl)cc1C(=O)c1ccccc1F`, the Potency was “inactive”. For `O.O.O.O.O.O.O.O=S(=O)([O-])[O-].[Co+2]`, the Potency was “inactive”. For `Cc1nn(-c2cc(NS(C)(=O)=O)c(Cl)cc2Cl)c(=O)n1C(F)F`, the Potency was “inactive”. In the case of `C[C@]12C/C(=C/O)C(=O)C[C@@H]1CC[C@@H]1[C@@H]2CC[C@@]2(C)[C@H]1CC[C@]2(C)O`, the Potency is reported as “inactive”. In the case of `COc1nc(C)nc(NC(=O)NS(=O)(=O)c2ccccc2Cl)n1`, the Potency is reported as “inactive”. With `CN1C(=O)[C@@H](NC(=O)c2cc3ccccc3[nH]2)N=C(c2ccccc2)c2ccccc21` the Potency was “inactive”. In the case of `Nc1c(Cl)c(Cl)c(Cl)c(Cl)c1Cl`, the Potency is reported as “inactive”. For `O=C(O)[C@H](O)[C@@H](O)C(=O)O`, the Potency was “inactive”. For `CCC1COC(Cn2cncn2)(c2ccc(Cl)cc2Cl)O1` (stereo not given), the Potency was “inactive”. In the case of `O=[N+]([O-])c1ccc(Cl)c(Cl)c1Cl`, the Potency is reported as “inactive”. In the case of `CO/N=C(/C1=NOCCO1)c1ccccc1Oc1ncnc(Oc2ccccc2Cl)c1F`, the Potency is reported as 9.68 µM (active). With `Nc1nc(N)c(N)c(N)n1` the Potency was “inactive”. In the case of `CC1(C)C(C=C(Cl)Cl)C1C(=O)OC(C#N)c1ccc(F)c(Oc2ccccc2)c1` (stereo not given), the Potency is reported as “inactive”. For `CCOP(=S)(OCC)SC(CCl)N1C(=O)c2ccccc2C1=O` (stereo not given), the Potency was “inactive”. For `O=NN(CCO)CCO`, the Potency was “inactive”. In the case of `[O]=[Cr][O][Cr]=[O]`, the Potency is reported as “inactive”. In the case of `CC1CCCC1`, the Potency is reported as “inactive”. In the case of `CC[C@H](C)[C@H]1O[C@]2(C=C[C@@H]1C)C[C@@H]1C[C@@H](C/C=C(\C)[C@@H](O[C@H]3C[C@H](OC)[C@@H](O[C@H]4C[C@H](OC)[C@@H](NC)[C@H](C)O4)[C@H](C)O3)[C@@H](C)/C=C/C=C3\CO[C@@H]4[C@H](O)C(C)=C[C@@H](C(=O)O1)[C@]34O)O2`, the Potency is reported as 6.86 µM (active). In the case of `CSC(C)(C)/C=N/O`, the Potency is reported as “inactive”. With `CNC(=O)CSP(=O)(OC)OC` the Potency was “inactive”. With `CC(C)C(Br)C(=O)NC(N)=O` (stereo not given) the Potency was “inactive”. For `CC(=O)[O-].CC(=O)[O-].O.O.[Zn+2]`, the Potency was “inactive”. For `Clc1ccc(C2(Cn3cncn3)OCCO2)c(Cl)c1`, the Potency was “inactive”. With `Nc1cc(Cl)ccc1Cl` the Potency was “inactive”. With `CN(C)c1ccc(N)cc1` the Potency was 42.2 µM (active). For `CCc1cccc(C)c1N(C(=O)CCl)[C@@H](C)COC`, the Potency was “inactive”. For `CC(C)Br`, the Potency was “inactive”. For `Cc1c([N+](=O)[O-])c(C)c([N+](=O)[O-])c(C(C)(C)C)c1[N+](=O)[O-]`, the Potency was “inactive”. With `CCOP(=S)(OCC)Oc1cc(C)nc(N(CC)CC)n1` the Potency was “inactive”. For `N#CCCl`, the Potency was “inactive”. For `O=[N+]([O-])C(Br)Br`, the Potency was “inactive”. For `Brc1cccc(-c2ccccc2)c1`, the Potency was “inactive”.
